Screening data (PubChem BioAssay)
Rows were chosen to be rich in hits. Some 9.9% of all compounds tested hit in one or more screens of this group.
MCF10A rereplic = induces DNA re-replication in MCF 10a normal breast cells; MCF 10A DNA re-replication, Hoechst nuclear intensity, 48 h; Potency, µM (doses to about 46.1 µM), usual class: activators; hit rate 2.9% among 350,000; note: nearly all actives have a fitted effect of over 50% in size
SW480 rereplic = inducers of DNA re-replication in SW480 colon cancer cells | SW480 DNA re-replication, Hoechst DNA content imaging, 48 h | Potency, µM (doses to about 46.1 µM), usual class: activators | hit rate 1.8% among 340,000 | AID 624297; note: nearly all actives have a fitted effect of over 55% in size
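Readout is total intensity of Hoechst-stained nuclei, excited at 405 nm and collected at 500-530 nm. Compound treatment lasted 48 hr at 37 C in 5% CO2 before staining.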
KB-V1 cytotox = KB-V1 MDR subline cytotoxicity; hit rate 3.4% among 400,000; AID 1347076; KB-V1 MDR cells viability, CellTiter-Glo, 72 h; Potency, µM (top dose mostly 46.1 µM), usual class: cytotoxic; note: nearly all actives have a fitted effect of over 60% in size
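Luminescent ATP read-out (CellTiter-Glo, 10 min) measures survival of drug-selected KB-V1 MDR cells after 72 h, 37 degrees C compound exposure. Medium: phenol-red-free DMEM, 10% FBS. Values from fitted concentration-response curves.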
KB-3-1 cytotox = KB-3-1 parental cell cytotoxicity; KB-3-1 viability, CellTiter-Glo ATP luminescence, 72 h; Potency, µM (highest dose often 46.1 µM), most hits filed as cytotoxic; hit rate 1.4% among 400,000; AID 1347075; note: nearly all actives have a fitted effect of over 60% in size
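KB-3-1 parental drug-naive adenocarcinoma cells in DMEM/10% FBS, incubated 72 h at 37 C with pin-transferred compounds across a concentration series. Viability by CellTiter-Glo luminescence; concentration-response curves fitted after normalization.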
IL-1B inflam inh = inflammasome signaling inhibition, IL-1 beta readout; hit rate 4.7% among 360,000; activity change, % at 57.5 µM; THP-1 LPS/ATP IL-1B secretion, AlphaLISA, 16 h; active compounds read low; in the data active = activity change below about -50%; inconclusive = mostly about -30% to -49%
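Secreted IL-1B measured by AlphaLISA bead assay after 16 h compound exposure of THP-1 cells; compounds (final up to 57.5 uM) added 1 h before LPS (250 ng/mL) and ATP (1.25 mM) stimulation; lower signal means less secretion.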
Large screens that a line does not name were inactive. Unless noted, calls come from the whole dose curve; as a rule, active = well fitted curve in the direction sought with a large enough effect; inconclusive = small, poorly fitted or top-dose-only effect, or another doubt; inactive = no such curve, though single readings can be large; an effect the other way counts as inactive or inconclusive.

CCN(CC)S(=O)(=O)c1ccc(Cl)c(C(=O)Nc2nncs2)c1	none
CCc1noc(C)c1C(=O)N1CCN(S(=O)(=O)c2cc(C)ccc2C)CC1	SW480 rereplic inconclusive (no result: KB-V1 cytotox, KB-3-1 cytotox)
Cc1ccc(Nc2nc(C(=O)NCc3ccco3)cs2)cc1	KB-V1 cytotox inconclusive, IL-1B inflam inh inconclusive
CCOc1ccccc1NCc1nnc2n1CCCCC2	KB-V1 cytotox inconclusive (no result: MCF10A rereplic, SW480 rereplic, IL-1B inflam inh)
CSc1ccc(CN2CCC(C)(Oc3ccccc3F)C2)cc1 (stereo unspecified)	none (no result: MCF10A rereplic, SW480 rereplic)
Cc1sc2ncnc(NCc3ccccc3)c2c1C	KB-V1 cytotox inconclusive, KB-3-1 cytotox 23µM, IL-1B inflam inh -68
COc1ccc(C(=O)c2coc(-c3ccccc3C(=O)O)c2C(=O)O)cc1	none
O=C(Nc1ccc(F)c(F)c1)c1cc(S(=O)(=O)N2CCN(c3ccccn3)CC2)ccc1F	KB-V1 cytotox 10.3µM
CCOC(=O)/C=C/C(=O)OCC(=O)Nc1c(Cl)cccc1Cl	IL-1B inflam inh -54
O=C(c1ccccc1)c1ccc2ccccc2c1	MCF10A rereplic inconclusive
CCOC(=O)N1CCC(N2C(=O)c3ccc(C(=O)Nc4cccc(OC)c4)cc3C2=O)CC1	none
CC(=O)Nc1nc(C)c(CCC2OCCO2)c(=O)[nH]1	KB-3-1 cytotox inconclusive
Cc1n[nH]c(=S)n1/N=C/c1ccccc1OCc1ccc(Cl)cc1	SW480 rereplic inconclusive, KB-V1 cytotox 12µM, KB-3-1 cytotox inconclusive
N#Cc1nc(-c2ccco2)oc1N1CCc2ccccc2C1	MCF10A rereplic inconclusive, KB-V1 cytotox 8.2µM, IL-1B inflam inh inconclusive
CCCc1cc(=O)oc2cc3oc(C)c(C)c3cc12	KB-V1 cytotox 14.6µM
O=C(CSc1nnc(-c2ccc(Cl)cc2)n1CC1CCCO1)NC1CCS(=O)(=O)C1 (stereo unspecified)	MCF10A rereplic 1.2µM, SW480 rereplic inconclusive
CCN(CC)C(=O)C1CCN(Cc2ccc(Br)cc2)CC1	KB-V1 cytotox 18.4µM
CN(C)C1=NCCN1CCCC1CCCCC1	MCF10A rereplic inconclusive, SW480 rereplic 23µM, IL-1B inflam inh inconclusive
COc1cc(CNc2ncnc3c2ncn3[C@H]2CN(Cc3ccc(-c4ccccc4)cc3)C[C@@H](CO)O2)cc(OC)c1OC	KB-3-1 cytotox inconclusive (no result: MCF10A rereplic, SW480 rereplic)
CCOC(=O)N1CCN(C(=O)CNS(=O)(=O)c2c(C)cc(C)cc2C)CC1	KB-V1 cytotox inconclusive, KB-3-1 cytotox inconclusive
CN(CC(=O)NCCCc1ccccc1)S(=O)(=O)c1ccc(Br)cc1	none
Cc1ccccc1NC(=O)C1CCN(S(=O)(=O)c2cccc3nonc23)CC1	none
Nc1ccc(O)cc1C(=O)OCC(=O)c1ccc(C2CCCCC2)cc1	MCF10A rereplic 23.1µM, SW480 rereplic 9.2µM, IL-1B inflam inh -93.6
O=[N+]([O-])c1ccc(N/N=C/c2ccc(OCc3cccc4ccccc34)cc2)nc1	MCF10A rereplic inconclusive, SW480 rereplic 20.6µM, KB-3-1 cytotox inconclusive
Cc1ccccc1CN1C(=O)C(O)(CC(=O)c2ccncc2)c2ccccc21 (stereo unspecified)	MCF10A rereplic inconclusive, SW480 rereplic 16µM, KB-V1 cytotox inconclusive, KB-3-1 cytotox inconclusive
COc1ccc(N(CC(=O)N2CCN(c3ccc(F)cc3)CC2)S(=O)(=O)c2c(C)noc2C)cc1	none
CC(=O)c1c(C)[nH]c(C(=O)Nc2ccc(C)c(S(=O)(=O)Nc3ccc(C)cc3C)c2)c1C	MCF10A rereplic 12µM, SW480 rereplic 16µM
Cc1cccc(C)c1N/C=C/c1onc(C)c1[N+](=O)[O-]	none
c1ccc2nc(N3CCOCC3)c(N3CCCC3)nc2c1	none
Brc1ccc(OCCOCCOc2cccc3cccnc23)cc1	KB-V1 cytotox 18µM, IL-1B inflam inh inconclusive
Cc1ccc2[nH]c(=O)c(CN(CCCN(C)C)C(=S)NCCc3ccccc3)cc2c1	KB-3-1 cytotox inconclusive, IL-1B inflam inh -67.5
CC(C)(C)NC(=O)C(c1ccncc1)N(C(=O)Cn1nnc(-c2ccc(F)cc2)n1)c1cccc(F)c1 (stereo unspecified)	none
COc1cc2c(oc(=O)c3cc(C)cc(OC)c32)c2c(C3OC(C)C(O)C(C)(O)C3O)ccc(O)c12 (stereo unspecified)	SW480 rereplic inconclusive, KB-V1 cytotox inconclusive, KB-3-1 cytotox inconclusive, IL-1B inflam inh -101
Cc1ccccc1OCC(=O)Nc1ccc2[nH]c(=O)sc2c1	none (no result: MCF10A rereplic, SW480 rereplic, IL-1B inflam inh)
CCCc1nc2sc3c(c2c(=O)n1NC(=O)c1ccco1)CC(C)(C)OC3	none
O=[N+]([O-])c1c(C(Cl)Cl)nn(-c2ccc(Cl)cc2)c1N1CCCCC1	MCF10A rereplic inconclusive, KB-V1 cytotox inconclusive
COc1ccccc1Cn1c(C)c(C(=O)NCc2ccc3c(c2)OCCO3)sc1=O	KB-V1 cytotox inconclusive (no result: MCF10A rereplic, SW480 rereplic)
